Experimental data from the supplement of paper PMC12636033.
± gives the standard deviation of the averaged measurements. In all, about 33,000 sequences were measured (“E-score (rank enrichment, -0.5 to 0.5)”: median about -0.0068, highest 2% from about 0.24 on). The list comes from a sample in which the highest values are over-represented; it also holds similar and randomly drawn sequences.

These sequences were tested on muMax20 (Max(13-93) K31hArg/K57hArg, M65Nle) (assay: PBM 8-mer E-score (E-score (rank enrichment, -0.5 to 0.5)); higher = stronger preferential binding).
Procedure: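 Protein binding microarray (universal PBM chip covering all 10-mers in fixed probe flanks) with chemically synthesized human Max(13-93) bHLH-LZ analogs (not full-length Max) bearing noncanonical residues (hArg, Tha, Aib, Nle at 65) and aromatic Cys staples. Read-out per 8-mer (and its reverse complement): E-score (rank-based enrichment, -0.5 to 0.5) and Z-score of median probe intensity.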

Row | Sequence | PBM 8-mer E-score
1 | CTCAAATA | 0.0362 ± 0.0096
2 | GCATTACA | 0.142 ± 0.017
3 | CGTGGTAA | 0.215 ± 0.06
4 | AGTATTAA | 0.268 ± 0.03
5 | ATAAGGCC | -0.0432 ± 0.14
6 | ATATTGAC | 0.0428 ± 0.0027
7 | AAAGCATA | 0.249 ± 0.045
8 | CTCTCTCA | -0.0954 ± 0.052
9 | ACCCAGAC | -0.109 ± 0.007
10 | CTATGCCC | -0.0261 ± 0.02
11 | AGGTTAGG | 0.0305 ± 0.073
12 | GTTTGAAA | 0.237 ± 0.022
13 | AACGTGTC | 0.145 ± 0.043
14 | ACATGGCG | 0.175 ± 0.045
15 | ACGTGCAG | 0.252 ± 0.00027
16 | GATATGTA | 0.103 ± 0.057
17 | AACGGCCG | -0.0126 ± 0.14
18 | ATGTGTTG | 0.225 ± 0.018
19 | CTAACTCA | 0.0355 ± 0.056
20 | ATAGCAAG | 0.248 ± 0.0032
21 | GGTATCTA | -0.022 ± 0.064
22 | CATATATC | 0.171 ± 0.05
23 | ACGCTCTA | 0.000195 ± 0.019
24 | GTGCTAGA | 0.0749 ± 0.058
25 | CGACAGCG | -0.213 ± 0.1

Row | Sequence | PBM 8-mer E-score
26 | AGCAGTAT | 0.109 ± 0.0063
27 | CTATAAAC | 0.144 ± 0.0027
28 | GAACCTAC | -0.16 ± 0.037
29 | TCTAGCCA | -0.0192 ± 0.021
30 | CAGACGCG | -0.145 ± 0.18
31 | CATATATA | 0.271 ± 0.095
32 | AGCATGCA | 0.284 ± 0.11
33 | CAGATATA | 0.0469 ± 0.045
34 | CAGAGCTA | -0.25 ± 0.013
35 | ATAACGTC | 0.121 ± 0.0034
36 | AAAACAGT | 0.252 ± 0.029
37 | GTTGTTTA | 0.32 ± 0.063
38 | AATGGTAT | 0.213 ± 0.019
39 | GCACATGA | 0.256 ± 0.095
40 | CCACAACA | -0.0271 ± 0.0066
41 | AATCAGCG | -0.0368 ± 0.011
42 | GTATTGAA | 0.209 ± 0.047
43 | CAAAGCTC | -0.178 ± 0.079
44 | GGCGCAAA | -0.148 ± 0.17
45 | CTATACCC | -0.0276 ± 0.12
46 | CCAGTCCA | -0.0788 ± 0.061
47 | GACGCCAC | -0.137 ± 0.094
48 | GAATCAGA | -0.0136 ± 0.14
49 | GTTAAATA | 0.283 ± 0.032
50 | ACTAATAT | 0.199 ± 0.0057

Row | Sequence | PBM 8-mer E-score
51 | AGCAACAA | -0.0639 ± 0.14
52 | CCATAGTA | 0.0366 ± 0.064
53 | ACGTGCCG | 0.207 ± 0.098
54 | ATCCATAC | 0.15 ± 0.062
55 | AACGGCAA | 0.112 ± 0.025
56 | CTGAAAGA | 0.0447 ± 0.09
57 | ACATACGC | 0.078 ± 0.081
58 | GTGTGAAA | 0.141 ± 0.027
59 | ACTAGATC | -0.0146 ± 0.044
60 | CCGTAAAG | 0.104 ± 0.11
61 | GGGCGTAA | -0.0137 ± 0.039
62 | ACTGCCAG | -0.0897 ± 0.06
63 | CGGCGTCC | -0.114 ± 0.047
64 | GCACCCCA | -0.0239 ± 0.0035
65 | ACGGGTAG | -0.226 ± 0.026
66 | ATTCTAGA | 0.0758 ± 0.1
67 | ACACAAAC | 0.25 ± 0.056
68 | GAAATCAA | 0.0452 ± 0.11
69 | ACGTGGTA | 0.309 ± 0.021
70 | TATATAGA | 0.0968 ± 0.19
71 | CTGATGTA | -0.0502 ± 0.023
72 | CGCTCTCC | -0.192 ± 0.091
73 | ATACTAAC | 0.164 ± 0.066
74 | CATAAATC | 0.0804 ± 0.0035
75 | TAGTGTGA | 0.15 ± 0.12

Row | Sequence | PBM 8-mer E-score
76 | CAAACACA | 0.181 ± 0.095
77 | CTACTTCA | 0.00799 ± 0.001
78 | ACATGCTC | 0.237 ± 0.091
79 | AAAAAACA | 0.272 ± 0.11
80 | ATAAACGA | 0.229 ± 0.033
81 | ACATGCAG | 0.032 ± 0.14
82 | ATTATGTC | 0.066 ± 0.23
83 | CATCTATA | 0.278 ± 0.013
84 | CTAACATC | 0.042 ± 0.045
85 | CATCGAGC | -0.0831 ± 0.0056
86 | AAAAGTAT | 0.249 ± 0.044
87 | CCTCCCTA | -0.153 ± 0.075
88 | CCGTTTGA | -0.202 ± 0.057
89 | CATGTGGG | 0.309 ± 0.033
90 | GTACTAAA | 0.108 ± 0.067
91 | AAGGAGAA | 0.172 ± 0.0052
92 | AATAACCA | 0.076 ± 0.0086
93 | AATTGCTC | -0.0189 ± 0.0015
94 | GGACGGAA | -0.0931 ± 0.17
95 | ACCTGTTC | 0.0511 ± 0.016
96 | ATCGTCGA | -0.133 ± 0.025
97 | TCATACGA | 0.2 ± 0.064
98 | CATAATAC | 0.26 ± 0.066
99 | CATGACAA | 0.2087 ± 0.00054
100 | CACACATA | 0.12 ± 0.12

Row | Sequence | PBM 8-mer E-score
101 | CCCTCATA | 0.135 ± 0.065
102 | ACACGTGT | 0.469 ± 0.029
103 | CATGGTAG | 0.0279 ± 0.022
104 | AAGCGAAC | -0.038 ± 0.12
105 | ATAAGAGG | 0.0841 ± 0.026
106 | CCGTGGAG | -0.131 ± 0.092
107 | GCGAATCA | -0.157 ± 0.067
108 | CGCCTATA | -0.0178 ± 0.0095
109 | ATCCCGCG | -0.0553 ± 0.1
110 | GGTCGGCA | -0.172 ± 0.038
111 | ACATGTGA | 0.313 ± 0.063
112 | AATGCATG | 0.237 ± 0.073
113 | TAGTATCA | 0.131 ± 0.033
114 | ATCAAGCA | 0.012 ± 0.021
115 | CTGGTCTC | -0.256 ± 0.045
116 | GACCACGC | 0.121 ± 0.055
117 | GGAAAAAA | 0.136 ± 0.12
118 | CATGTATA | 0.228 ± 0.034
119 | AAAGTATT | 0.221 ± 0.0025
120 | AAAATCAA | 0.0939 ± 0.085
121 | ACTCCTAT | 0.0559 ± 0.1
122 | AAACTATA | 0.192 ± 0.05
123 | CACGTGGC | 0.442 ± 0.068
124 | AAAAACCC | -0.0325 ± 0.027
125 | TCACTCCA | -0.0737 ± 0.21

Row | Sequence | PBM 8-mer E-score
126 | ATAAGAAT | 0.165 ± 0.04
127 | AAGATGAG | -0.0108 ± 0.035
128 | GGTAGAAA | 0.0368 ± 0.022
129 | ACACGCGT | 0.238 ± 0.014
130 | GGTTTCAA | 0.0825 ± 0.073
131 | CACGCGGC | 0.281 ± 0.064
132 | AGATCTTC | -0.15 ± 0.053
133 | AAATGTGC | 0.121 ± 0.067
134 | CTAACGCC | -0.0238 ± 0.038
135 | CATGCATG | 0.3719 ± 0.0024
136 | ACTTGATC | -0.00466 ± 0.064
137 | AATCACCA | 0.133 ± 0.014
138 | CACAACAA | 0.205 ± 0.098
139 | ATCCCCGG | -0.16 ± 0.024
140 | AATTATTC | 0.101 ± 0.071
141 | AGTACACA | 0.22 ± 0.037
142 | GACAATAA | 0.216 ± 0.067
143 | AAATATTG | 0.138 ± 0.0027
144 | AATAAAAG | 0.281 ± 0.011
145 | TGAAATCA | 0.102 ± 0.042
146 | CTACTAAG | -0.0701 ± 0.18
147 | CGGTCTCA | -0.242 ± 0.2
148 | AAACTAAC | 0.121 ± 0.026
149 | CGGCCAAA | -0.227 ± 0.024
150 | ATCCACCA | 0.068 ± 0.024

Row | Sequence | PBM 8-mer E-score
151 | CTCTATGA | -0.000995 ± 0.044
152 | CCCGCCCA | 0.317 ± 0.073
153 | GCGCTACA | -0.0407 ± 0.037
154 | CCTCCTAC | -0.0317 ± 0.12
155 | AGGCGGGA | 0.0523 ± 0.011
156 | CACGTGCG | 0.462 ± 0.035
157 | AGTACTAC | 0.28 ± 0.035
158 | CGTGTATC | 0.238 ± 0.025
159 | TAATACTA | 0.252 ± 0.0039
160 | AACAAATC | 0.243 ± 0.016
161 | ACATTATA | 0.21 ± 0.031
162 | CAATGTGA | 0.148 ± 0.0073
163 | GATAACAA | 0.0646 ± 0.12
164 | ACCAATCT | -0.0171 ± 0.067
165 | ATCATAAA | 0.212 ± 0.046
166 | CAAAACAC | -0.0123 ± 0.11
167 | ATATAACA | 0.262 ± 0.032
168 | CGCACCAG | -0.0279 ± 0.043
169 | ATACAAAC | 0.225 ± 0.037
170 | CTTTTATA | 0.184 ± 0.01
171 | GCTCACCA | -0.15 ± 0.068
172 | CCTTGTAG | -0.0398 ± 0.016
